This excerpt belongs to a sample that is enriched for hits.
MITF inhib – blocks MITF activity | TRPM1 promoter luciferase, luminescence, 24 h | inhibition, % (no concentration beside the values) | 0.28% of 37,000 active | AID 2240; in the data active = inhibition above about 85%; inconclusive = no clear call, values can overlap the other calls; inactive = below about 68%;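 note: human melanocyte line stably carrying TRPM1 promoter luciferase reporter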
NOMO-1 viab – STK33 inhibitor candidate reducing NOMO-1 cell viability; inhibition, % (test concentration not listed); 7.5% of 37,000 active; NOMO-1 AML viability, CellTiter-Glo luminescence, 72 h; in the data active = inhibition above about 80%; inconclusive = no clear call, values can overlap the other calls
PD-1 reverse act – reversal of PD-1 mediated T-cell inhibition | primary human CD4 T cells, PD-L1 beads, CellTiter-Glo 96 h | activation, % (no concentration beside the values) | 29,000 tested, under 10 active; call rule not given here;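 note: 0% = median vehicle wells and 100% = positive control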
ROS inducer – cancer cell ROS induction; U2OS ROS induction, H2DCF-DA fluorescence; ROS induction (% of piperlongumine), % at 10 µM; 2% of 46,000 active; in the data active = ROS induction above about 79%, passing the limit was not always enough; inconclusive = no clear call, values can overlap the other calls;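 note: 0% = DMSO vehicle median and 100% = reference compound median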
YB-1 expression – YB-1 expression inhibition. delta delta Cp (YB-1 minus CDIP) (no concentration beside the values). 0.37% of 30,000 active. U2OS, qRT-PCR YB-1 vs CDIP delta delta Cp, 16 h; active compounds read high; zero = DMSO, each unit about twofold;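 active = delta delta Cp rounded down to an integer at or above 3, about 3 SD of DMSO wells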;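 note: higher means less YB-1 transcript or more CDIP transcript relative to DMSO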
* = called active by the depositor.

For Cc1cc(C)c2oc(-c3ccc(NC(=O)COc4ccc(Br)cc4)cc3O)nc2c1 the results were MITF inhib -27, NOMO-1 viab 13, PD-1 reverse act 0, ROS inducer 0 and YB-1 expression 0.2.
CC(C)NC(=O)Nc1cccc2c1O[C@H](CN(C)Cc1ccc(Oc3ccccc3)cc1)[C@@H](C)CN([C@H](C)CO)C2=O was read as MITF inhib 37, NOMO-1 viab 89*, PD-1 reverse act -3, ROS inducer 74 and YB-1 expression 1.2.
Cc1cc(Cl)ccc1N(CC(=O)Nc1cc(Cl)cc(Cl)c1)S(C)(=O)=O was read as MITF inhib 9, NOMO-1 viab 90*, PD-1 reverse act -2 and ROS inducer 0.
For CCOC(=O)c1c(NC(=S)Nc2cnccn2)sc(C)c1-c1ccccc1 the results were MITF inhib -34, NOMO-1 viab 47, PD-1 reverse act 2 and ROS inducer 12.
For C[C@H](CO)N1C[C@H](C)[C@H](CN(C)CC2CCCCC2)Oc2ccc(NS(=O)(=O)c3ccc(Cl)cc3)cc2CC1=O the results were MITF inhib -11, NOMO-1 viab 97*, PD-1 reverse act -5, ROS inducer 5 and YB-1 expression 0.0093.
For C[C@H](CO)N1C[C@H](C)[C@@H](CN(C)Cc2ccc(-c3ccccc3)cc2)Oc2ccc(NC(=O)Nc3ccc(F)cc3)cc2C1=O the results were MITF inhib 10, NOMO-1 viab 68, PD-1 reverse act -1, ROS inducer 60 and YB-1 expression -0.059.
`O=C(NCc1cccnc1)c1cc(-c2cccc(Br)c2)nc2ccccc12` gave ROS inducer 3.
For CC(C)CCNC(=O)c1cccc2c1-c1ccccc1C2=O the results were MITF inhib 2, NOMO-1 viab 20, PD-1 reverse act 0, ROS inducer 14 and YB-1 expression 0.047.
Screening Cc1ccc(/C=N/N(C)S(=O)(=O)c2ccc(C)cc2)cc1 returned MITF inhib 67, NOMO-1 viab inconclusive, PD-1 reverse act 0, ROS inducer 95* and YB-1 expression -0.31.
C[C@H]1CN([C@@H](C)CO)C(=O)Cc2cc(NC(=O)Nc3ccccc3)ccc2O[C@H]1CN(C)S(=O)(=O)c1ccc(Cl)cc1 was read as MITF inhib 30, NOMO-1 viab 113*, PD-1 reverse act -1, ROS inducer 20 and YB-1 expression 0.064.
Screening C[C@@H]1CN([C@@H](C)CO)C(=O)c2cc(NC(=O)Nc3ccc4c(c3)OCO4)ccc2O[C@H]1CN(C)Cc1ccc(C(F)(F)F)cc1 returned MITF inhib 15, NOMO-1 viab 93*, PD-1 reverse act 0, ROS inducer 6 and YB-1 expression 0.072.
For C[C@@H]1CN([C@H](C)CO)C(=O)Cc2cc(NC(=O)C3CC3)ccc2O[C@@H]1CN(C)S(=O)(=O)c1ccc(Cl)cc1 the results were MITF inhib -7, NOMO-1 viab 15, PD-1 reverse act 2, ROS inducer 5 and YB-1 expression -0.4.
C[C@H]1CN([C@@H](C)CO)C(=O)Cc2cc(NS(=O)(=O)c3ccc(F)cc3)ccc2O[C@@H]1CN(C)C was read as MITF inhib -4, NOMO-1 viab 0, ROS inducer 10 and YB-1 expression -0.057.
C[C@@H]1O[C@@H](O[C@H]2[C@H](O[C@H]3CC[C@@]4(C)C(CC[C@]5(C)C4CC=C4C6CC(C)(C)CC[C@]6(C(=O)O)CC[C@]45C)[C@]3(C)CO)OC[C@H](O)[C@@H]2O)[C@H](O)[C@H](O)[C@H]1O (some centres not stated) was read as MITF inhib 26, NOMO-1 viab 119*, PD-1 reverse act -9, ROS inducer -21 and YB-1 expression -1.2.
`C[C@@H]1CN([C@H](C)CO)C(=O)Cc2cc(NC(=O)Cc3cn(C)c4ccccc34)ccc2O[C@H]1CN(C)Cc1ccc(Cl)c(Cl)c1` gave MITF inhib 32, NOMO-1 viab 115*, PD-1 reverse act -1, ROS inducer 39 and YB-1 expression 0.12.
For Cc1ccc(Nc2nc(N)nc(COc3cccc4cccnc34)n2)cc1 the results were MITF inhib -33, NOMO-1 viab 111*, PD-1 reverse act -2 and ROS inducer -2.
N#Cc1ccc(/C=N/NC(=O)CCCCC(=O)NO)cc1 was read as ROS inducer -4 and YB-1 expression -0.44.
Screening CC(=O)Nc1cccc(-c2nnc(SCC(=O)Nc3ccccc3F)n2C)c1 returned MITF inhib -11, NOMO-1 viab 4, PD-1 reverse act 4 and ROS inducer -8.
`CN(C)c1ccc(C(=C2C=CC(=[N+](C)C)C=C2)c2ccc(N(C)C)cc2)cc1` gave MITF inhib 109*, NOMO-1 viab 112*, ROS inducer 341* and YB-1 expression -0.27.
`CN1N=C2c3ccccc3CCC2C1c1ccc(C#N)cc1` (configuration not stated) gave ROS inducer -3.
`Cc1cc(C(=O)Nc2cccc3c2O[C@H](CN(C)Cc2ccc(Oc4ccccc4)cc2)[C@@H](C)CN([C@H](C)CO)C3=O)n(C)n1` gave MITF inhib 54, NOMO-1 viab 111*, PD-1 reverse act -5, ROS inducer 172* and YB-1 expression 0.057.
For CC1(C)CC(=O)C=C(SCC(=O)Nc2cc(C(F)(F)F)cc(C(F)(F)F)c2)S1 the results were MITF inhib 52, NOMO-1 viab 103*, PD-1 reverse act -2, ROS inducer 7 and YB-1 expression -0.025.
Screening C[C@H](CO)N1C[C@H](C)[C@@H](CN(C)Cc2ccc(C(=O)Nc3ccccc3N)cc2)Oc2c(NC(=O)c3ccncc3)cccc2C1=O returned MITF inhib 19, NOMO-1 viab 39, PD-1 reverse act 0, ROS inducer 13 and YB-1 expression -0.047.
For N#C/C(=C\Nc1cccc(Cl)c1)S(=O)(=O)c1ccc(Cl)cc1 the results were MITF inhib 31, NOMO-1 viab 84*, PD-1 reverse act -1, ROS inducer -6 and YB-1 expression -0.35.
Screening C[C@H]1CN([C@@H](C)CO)C(=O)c2cccc(NC(=O)Nc3ccccc3)c2O[C@@H]1CN(C)Cc1ccc2c(c1)OCO2 returned MITF inhib 4, NOMO-1 viab 68, PD-1 reverse act -4, ROS inducer 13 and YB-1 expression 0.09.
For CCOC(=O)CSc1nnc2c(n1)[nH]c1ccccc12 the results were MITF inhib 2 and NOMO-1 viab 111*.
`C[C@@H]1CCCCO[C@H](CN(C)S(=O)(=O)c2ccc(F)cc2)[C@@H](C)CN([C@H](C)CO)C(=O)c2cc(NC(=O)Nc3ccc(F)cc3)ccc2O1` gave MITF inhib 14, NOMO-1 viab 43, PD-1 reverse act -2, ROS inducer 54 and YB-1 expression -0.13.
Screening CCNc1cc(N)[n+](CC)c2n[nH]c(N)c12 returned MITF inhib 1, NOMO-1 viab 106*, PD-1 reverse act 0, ROS inducer -7 and YB-1 expression 0.71.
Cc1cccc(C)c1Nc1nc2c(C)cc(C)c(C)c2s1 was read as MITF inhib 16, NOMO-1 viab 45, PD-1 reverse act -1, ROS inducer 37 and YB-1 expression -0.22.
For C[C@H]1CN([C@@H](C)CO)C(=O)Cc2cc(NC(=O)CCCN(C)C)ccc2O[C@@H]1CN(C)CC1CCCCC1 the results were MITF inhib 10, NOMO-1 viab -1, ROS inducer 5 and YB-1 expression 0.23.
Screening COc1ccccc1CCNC(=O)c1cc(-c2ccccc2)nc2ccccc12 returned MITF inhib 8, NOMO-1 viab 45, PD-1 reverse act -2 and ROS inducer -1.

Screens deposited in PubChem BioAssay by Broad Institute.
